The list is not random: actives were taken first. Their share in the collection is about 7.9%.
Lassa entry inh = inhibitors of Lassa virus binding or cell entry; Lassa virus pseudotype entry inhibition, cell reporter; Potency, µM (highest dose often 37.9 µM), inactives show at the top dose activity change, negative = inhibition, most hits filed as inhibitors; hit rate 1.2% among 300,000; calls by dose curve; tested in HEK293 cells; further: potency means the concentration at half of the fitted maximal effect; nearly all actives have a fitted effect of over 50% in size
FMDV antiviral = blocks foot and mouth disease virus; Potency, µM (highest dose often 57.9 µM), without a hit: at the top dose activity change, negative = inhibition, hits mostly inhibitors; FMDV antiviral cell-based qHTS; hit rate 1.2% among 410,000; calls by dose curve; tested in HEK293T cells; further: read-out not given here; potency means the concentration at half of the fitted maximal effect; nearly all actives have a fitted effect of over 45% in size
HCV inh = blocks hepatitis C virus. Huh7.5.1 HCVcc-Cre infection, luciferase reporter, 44 h. Potency, µM (titrated, usually from 41.8 µM), for the others: top-dose activity change, negative = inhibition, most hits filed as inhibitors. hit rate 3.4% among 340,000. AID 651820; active means well fitted inhibition curve with a large enough effect; inconclusive means small, poorly fitted or top-dose-only effect, or another doubt; inactive means no such curve, though single readings can be large or run the other way; further: potency means the concentration at half of the fitted maximal effect
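Compounds are dispensed onto cells plated 4 h earlier at 1,000 per well, with HCVcc-Cre virus (about 0.5 moi) added next. Following 44 h of culture, luminescent signal is measured for 15 sec after 15 min with substrate at room temperature.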
HCMV inh = blocks human cytomegalovirus replication | activity change, negative = inhibition, % at 57.5 µM | HFF cells, HCMV-luciferase reporter, 72 h; hits give low values | hit rate 4.5% among 410,000; in the data active means activity change below about -60%; inconclusive means no clear call, values can overlap the other calls; inactive means above about -39%
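Two-dose cell screen: HFF monolayers treated with compounds and infected with luciferase-expressing HCMV at 1 PFU/cell, 72 h at 37C, then lysed for luciferase measurement.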
Marburg entry inh = inhibitors of Marburg virus binding or cell entry | Marburg virus pseudotyped entry inhibition, cell reporter | Potency, µM (highest dose often 37.8 µM), for the others: top-dose activity change, negative = inhibition, usual class: inhibitors | hit rate 1.8% among 300,000 | AID 540276; calls by dose curve; tested in HEK293 cells; further: potency means the concentration at half of the fitted maximal effect
Starred values were filed as active, the others as inactive; ? = inconclusive; . = not tested or not shown; ! = a repeat was not active; [ ] = remark or other dose. On the % scale 0 is the no-effect control and ±100 the full control effect.

SMILES | Lassa entry inh | FMDV antiviral | HCV inh | HCMV inh | Marburg entry inh
Cc1ccc(S(=O)(=O)N(CC(O)Cn2c3ccccc3c3ccccc32)c2cccc(C(N)=O)c2)cc1 (stereo unspecified) | ? | ? | . | -80* | ?
CC(=O)c1cccc(NC(=O)c2sc(-n3nc(C)c(Cc4ccccc4)c3C)nc2C)c1 | 6%[46.1 µM] | ? | . | -61* | -20%[46.1 µM]
COc1ccc(N(CC(O)Cn2nnc3ccccc32)S(=O)(=O)c2ccc(C)cc2)cc1 (stereo unspecified) | -42% | . | 11% | -62* | ?
Cc1ccc(C(C)C)c(OCC(=O)NNC(=O)Nc2ccccc2)c1 | 0% | -27% | -21% | -67* | ?
Cc1ccc(C)n1-c1c(C(=O)NCCC(C)C)sc2ncccc12 | -6%[46.1 µM] | -11% | . | 18 | .
O=c1[nH]cnc2c1c(-c1ccccc1)cn2-c1ccccc1 | . | -12% | -1% | -21 | .
CC(=O)Nc1ccc(C(=O)Nc2nc(-c3ccccn3)cs2)cc1 | . | -15% | -11% | -9 | .
CNc1nc(NCc2ccccc2)c2ccccc2n1 | ? | -18% | 11µM* | 28 | 4µM*
O=Cc1cc2ccccc2nc1SCc1ccc(Cl)cc1 | 10µM* | -21% | ? | -82* | ?
COc1ccc(N(C(C)C(=O)N2CCC(Cc3ccccc3)CC2)S(C)(=O)=O)cc1 (stereo unspecified) | ? | 11µM* | 8.9µM* | -74* | ?
CCCn1c2c(c(O)c(C(=O)Nc3ccccc3)c1=O)CCCC2 | -8% | 6% | 10µM* | 37 | 4%
COc1cc(/C=C/[N+](=O)[O-])ccc1O | -20% | ? | 8% | -104* | -22%
O=c1c2ccccc2nc(/C=C/c2ccc3c(c2)OCO3)n1-c1cccc(O)c1 | ? | -22% | -11% | ? | 2%
Nc1nc(NCc2ccccc2)nc(-c2ccccc2)n1 | -7% | . | 10µM* | 106 | 6%
CCc1cc(=O)oc2c(C)c(OCC(=O)NC3CC(C)(C)NC(C)(C)C3)ccc12 | . | -7% | -28% | . | .
CN(Cc1ccccc1)C(=O)C1CCC(CNS(=O)(=O)c2cccc3cccnc23)CC1 (stereo unspecified) | . | -26% | ? | -62* | .
COc1ccc(-n2c(C)cc(/C=N/Nc3nnc(C)n3N)c2C)cc1 | -17% | -10% | 11µM* | -23 | ?
O=C(Nc1ccc(N2CCN(C(=O)c3ccco3)CC2)cc1)c1ccco1 | 15% | 24% | 5% | -31 | ?
CCOC(=O)c1nc(NCc2ccccc2)c2ccccc2n1 | . | 1% | -28% | -40 | 5%[46.1 µM]
CCOC(=O)N1CCC(N2CCCC(C(=O)c3cc(F)ccc3OC)C2)CC1 (stereo unspecified) | 7%[46.1 µM] | -8% | -4% | ? | ?
O=C(c1cccc(Cl)c1)N1CCC(=O)N([C@H](COCc2ccccc2)Cc2ccccc2)CC1 | . | -7% | . | 20 | .
Cc1ccccc1[C@@]1(C)ON(c2ccccc2C(F)(F)F)C1=O | . | ? | ? | -11 | .
COc1ccccc1Nc1nn2c(=O)c3ccc(C(=O)NCCC4=CCCCC4)cc3nc2s1 | ? | ? | . | -106* | .
CC(=O)[C@@]1(O)CCC2C3CC[C@H]4C[C@@H](O)CC[C@]4(C)C3CC[C@@]21C (stereo partly specified) | 0%[46.1 µM] | -13% | -21% | 25 | 6%[46.1 µM]
COc1ccc(-n2c(/C=C/c3ccc(O)c(OC)c3)nc3ccccc3c2=O)cc1 | . | -22% | 11µM* | -99* | .
O=C(CN1CCCC(O)C1)N1c2ccccc2Sc2ccc(C(F)(F)F)cc21 (stereo unspecified) | -21% | ? | 0% | 20 | -2%
CC(C)Cn1c2c(c(O)c(C(=O)Nn3c(Cc4ccccc4)nc4ccccc4c3=O)c1=O)CCCC2 | 1% | -14% | ? | -27 | 0%
COc1ccc(-c2sc3cc4c(cc3c2C#CCO)OCO4)cc1 | . | -25% | 11µM* | -16 | .
COc1ccccc1Nc1nn2c(=O)c3ccc(C(=O)NCCc4ccccc4)cc3nc2s1 | ? | ? | . | -99* | .
